WT yeast gro inh – growth inhibition of WT yeast, mitochondrial fusion screen. mitochondrial fusion phenotypic screen, WT strain. inhibition, % at 10 µM. actives 2.1% (n = 190,000); in the data active means inhibition above about 58%; tested in S. cerevisiae
L major viab – inhibitors of Leishmania major promastigote growth. Leishmania major promastigotes, resazurin fluorescence viability. inhibition, % at 10 µM. actives 9% (n = 200,000). AID 1063; in the data active means inhibition above about 50%;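 further: promastigotes grown with compound for 44 hours at 28 °C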
Arbovirus inh – antivirals against arbovirus infection; arbovirus infection cell-based antiviral screen; actives 0.37% (n = 200,000); inhibition, % at 10 µM; in the data active means inhibition above about 30%
CHOP inh – blocks CHOP induction under ER stress | AID 2732 | actives 3.8% (n = 220,000) | inhibition, % at 10 µM | CHO-K1 CHOP-promoter luciferase, tunicamycin-induced, 15-18 h;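 active means compounds that reduced the stress-induced luciferase reporter signal by more than about 70% of percent inhibition, limit read from the data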;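 further: 0% = tunicamycin plus vehicle and 100% = wells without tunicamycin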
The depositor's hits bear a star; nt = no result shown. In the library only some 12% were active in any assay of this set; here they are far more common.

SMILES | WT yeast gro inh | L major viab | Arbovirus inh | CHOP inh
Cc1ccccc1OCC(=O)N/N=C/c1cccc(Oc2ccc([N+](=O)[O-])cc2[N+](=O)[O-])c1 | 16 | 74* | -3 | 10
Cc1nn(Cc2ccc(F)cc2)c(C)c1NC(=O)c1cnn2c1NC(c1ccccc1)CC2C(F)(F)F (centres undefined) | 28 | 73* | -41 | 31
CN1CCN(C(=O)/C(=C\c2cccc([N+](=O)[O-])c2)NC(=O)c2cccs2)CC1 | -9 | -5 | -3 | 26
CCN(CC(=O)Nc1cc(C)nn1-c1nc(C)cc(C)n1)Cc1ccccc1 | 51 | 53* | -19 | -15
CN1CCN(c2ccc(S(=O)(=O)N3CCCCC3)cn2)CC1 | -4 | 18 | 8 | 61
Cc1cc(CNC(=O)c2ccc3c(c2)OCO3)c2ccccc2n1 | 4 | 13 | -11 | 11
CC(=O)c1cc(C#N)c(Oc2ccc(Cl)cc2Cl)nc1C | nt | -2 | nt | nt
CCOc1cccc(Oc2ncccc2C(=O)/C(C#N)=C/N(C)C)c1 | 95* | -2 | 0 | -14
Cc1c(Cl)cccc1NC(=S)NCc1ccccc1 | nt | 72* | nt | nt
CSCCC(NC(=O)c1ccc([N+](=O)[O-])cc1Cl)C(=O)OCC(=O)NC1CCCC(C)C1C (centres undefined) | 8 | 60* | -7 | 42
CCOC(=O)Cc1csc(NC(=O)c2ccncc2)n1 | -18 | -2 | 13 | 4
COc1ccc(-c2oc3ncn(CCN4CCOCC4)c(=N)c3c2-c2ccc(OC)cc2)cc1 | 0 | 55* | -26 | 11
CCCN(CC(=O)Nc1cc(Cl)cc(Cl)c1)CC(=O)Nc1ccc(F)c(F)c1F | 73* | 63* | -45 | 76*
Cc1ccc(NC(=S)NCc2ccco2)c(C)c1 | nt | nt | nt | -5
COC(=O)c1ccc(NC(=O)Cc2ccc(F)cc2)cc1 | 0 | 68* | -1 | 18
CC(=O)c1cccc(NC(=S)NC2CCCCC2)c1 | -10 | 7 | -3 | 6
Cc1c(NC(=O)COC(=O)c2ccccc2Cl)c(=O)n(-c2ccccc2)n1C | 1 | -6 | 0 | -3
NC(Cc1ccccc1)C(O)(c1ccccc1)c1ccccc1 (centres undefined) | 10 | 11 | 16 | 62
O=C(CCCl)N1CCCC2(CCCCC2)C1 | nt | nt | nt | 11
Cc1ccc(NC(=S)N2CCN(C(=O)C3CCCO3)CC2)c(C)c1 (centres undefined) | 11 | -4 | 2 | -13
COc1ccc(CNC(=O)CCN2C(=S)NC(C)(C)CC2C)cc1 (centres undefined) | -8 | 1 | 5 | 9
CN1CCN(c2cc(C(F)(F)F)nc3ccc(F)cc23)CC1 | nt | nt | nt | 16
C/C(Cn1cnc([N+](=O)[O-])n1)=N\NC(=O)c1ccc(O)cc1O | 4 | 7 | 2 | -15
CCOc1ccc(-n2cc(-c3ccccc3)c3c(N4CCOCC4)ncnc32)cc1 | 59* | 21 | -24 | -2
C[n+]1cc2c3c(ccc2c2ccc4cc5c(cc4c21)OCO5)OCO3 | nt | nt | nt | -6
SMILES | WT yeast gro inh | L major viab | Arbovirus inh | CHOP inh
COc1ccc(/C=N/N2CCN(c3ccccc3OC)CC2)cc1OC | -5 | -4 | 0 | -4
S=C(N/N=C/c1ccccc1Cl)Nc1cccc(Cl)c1Cl | nt | nt | nt | -79
Nc1nc(Nc2ccccc2)nc(NCc2ccco2)c1[N+](=O)[O-] | 35 | 23 | -15 | 86*
Clc1ccc(SCCOCCN2CCCCC2)cc1 | 12 | 98* | -29 | 17
COc1ccccc1CNC(=O)c1csc(Cc2ccc(Cl)cc2)n1 | 28 | 11 | -12 | 80*
CCCC(=NCCc1c(C)[nH]c2ccccc12)C1=C(O)CC(c2ccccc2)CC1=O (centres undefined) | 17 | 7 | -3 | 31
CC(=O)Nc1ccc(N2CCN(c3ccc(C(F)(F)F)cn3)CC2)nc1 | nt | nt | nt | -21
COc1ccc(NC(=O)Cc2ccccc2)cc1 | -16 | -2 | 2 | 26
OC(CNCC1CCCO1)Cn1c2ccccc2c2ccccc21 (centres undefined) | -2 | 25 | 3 | 49
O=C(Nc1ccccc1)c1nn(-c2ccccc2)c(=O)cc1C(F)(F)F | -3 | 11 | -1 | 73*
CCOC(=O)Cc1csc(NC(=S)NC(=O)c2ccc([N+](=O)[O-])cc2)n1 | 3 | 75* | 2 | 38
N=C1/C(=C\c2ccc(-c3cc(Cl)cc(Cl)c3)o2)C(=O)N=C2SC=C(c3ccccc3)N12 | -2 | 0 | -9 | 5
COCCNC(=O)[C@@]1(Cc2ccccc2)C=C[C@@H](C)N1C(C)=O | -6 | -6 | -6 | -12
OC(COc1cccc2ccccc12)CN1CCN(c2cccc(Cl)c2)CC1 (centres undefined) | nt | nt | nt | 71*
COc1ccccc1CN(Cc1cc2cc(C)ccc2[nH]c1=O)Cc1nnnn1CC1CCCO1 (centres undefined) | 0 | 30 | 7 | 24
CC(=O)n1nc(-c2ccccc2)nc1NCc1ccc(F)cc1 | -8 | -1 | -2 | 74*
Cc1ccc(S(=O)(=O)NC(=O)c2cc(C)n(C3CC3)c2C)cc1 | -20 | -3 | 5 | -7
CCSc1nnc(NC(=O)c2cc(C)oc2C)s1 | 33 | 7 | 13 | 78*
CC1SCC(=O)N(CC(=O)Nc2ccc3c(c2)OCCO3)C1=O (centres undefined) | -6 | 9 | 4 | -7
COc1ccc(C(C)C)cc1S(=O)(=O)n1ccnc1C | 18 | 9 | 7 | 38
COc1cccc(-n2c(SCC(N)=O)nnc2-c2c[nH]c3ccccc23)c1 | -14 | 1 | 3 | 2
Cc1ccccc1Nc1ncc(C#N)c(N)n1 | nt | nt | nt | 1
CCCc1ncc(C(O)c2ccccc2OC)n1C (centres undefined) | -3 | 1 | -1 | -4
O=[N+]([O-])c1ccc(NCCCNS(=O)(=O)c2ccccc2)cc1 | 20 | 17 | 6 | 18
CCCCNC(=O)CCC(=O)Nc1ccc2nc(N3CCCCC3)cc(C)c2c1 | 3 | 7 | 11 | -14
SMILES | WT yeast gro inh | L major viab | Arbovirus inh | CHOP inh
CC(=O)Nc1ccc(S(=O)(=O)NC2(C(F)(F)F)C(=O)Nc3c2c(=O)[nH]c(=O)n3Cc2ccco2)cc1 (centres undefined) | 14 | -7 | 4 | 9
O=C1N(Cc2cccc(Cl)c2)C[C@@H]2C[C@@H](c3ccc4nonc4c3)N3CCC[C@@]123 | 1 | 60* | -10 | 9
CCc1nc(N2CCCCC2)c2oc3ccccc3c2n1 | 42 | 8 | -6 | 89*
CCCNC(=S)Nc1ccc(Cl)cc1Cl | -1 | 23 | 7 | -4
CCCNC(=O)C1CNc2ccccc2O1 (centres undefined) | -24 | -6 | -6 | 10
O=C(CCN1C(=O)C2C3C=CC(C3)C2C1=O)Nc1ccc2c(c1)OCO2 (centres undefined) | -13 | 0 | -5 | -33
COc1cccc(/C=C/C(=O)c2cccc([N+](=O)[O-])c2)c1 | 12 | 98* | -13 | -39
Cc1ccc(C)c2[nH]c(=O)c(C(c3nnnn3Cc3ccccc3)N3CCc4ccccc4C3)cc12 (centres undefined) | 6 | 73* | -1 | 57
S=C(Nc1ccc(Cl)cc1)N1CCCC1 | -4 | 9 | -1 | 5
Cc1ccc2nc(N3C(=O)C(O)=C(C(=O)c4ccco4)C3c3cccs3)sc2c1 (centres undefined) | -11 | 6 | 10 | 94*
Cc1cccc(Oc2cc([N+](=O)[O-])cc3c2C(=O)Nc2ccccc2O3)c1 | 39 | 2 | 0 | 92*

Screening results deposited in PubChem BioAssay by several laboratories.
